Measured values published in PubChem BioAssay.

What follows are compounds tested against Fibroblast growth factor 2 (Homo sapiens) (UniProt P09038) (assay: FGF2 binders on small-molecule microarrays, primary screen, biochemical, small-molecule microarray, 635/667 nm fluorescence (AID 1133)). Conditions: small-molecule microarray binding, FGF2, fluorescence 635/667; higher = more signal.
Sequence of Fibroblast growth factor 2 (Homo sapiens) (P09038 whole entry, looked up): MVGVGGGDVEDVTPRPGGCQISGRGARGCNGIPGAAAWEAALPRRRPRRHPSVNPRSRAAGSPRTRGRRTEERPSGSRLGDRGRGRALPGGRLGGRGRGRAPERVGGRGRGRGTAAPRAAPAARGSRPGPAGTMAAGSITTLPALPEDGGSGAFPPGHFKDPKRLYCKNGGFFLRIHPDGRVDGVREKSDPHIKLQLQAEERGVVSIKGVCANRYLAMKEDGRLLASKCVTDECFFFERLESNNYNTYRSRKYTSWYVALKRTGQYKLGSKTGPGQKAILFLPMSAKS
CC(C)c1ccc(NN2C(C(O)c3c(F)cccc3Cl)C=CC3C(=O)N(c4ccccc4)C(=O)C32)cc1 (configuration not stated) gave a composite z-score of -0.0904. CC(C)(C)OC(=O)CC[C@@]1(C(=O)O)N=C(c2ccc(OCCCO)cc2)O[C@@H]1c1ccccc1N=[N+]=[N-] showed a composite z-score of -0.349. COC(=O)C[C@@H]1C[C@H](C)[C@]2(O1)C(=O)N(Cc1ccccc1)c1ccc(NC(C)=O)cc12 showed a composite z-score of 0.471. COCC1=C2[C@@H](CCc3ccccc3)OB(O)C[C@@H]2[C@@H]2C(=O)N(Cc3ccccc3)C(=O)[C@@H]2C1 showed a composite z-score of -0.0119. With C=CCOC(=O)[C@@H]1[C@H]2C(=O)O[C@H](c3ccccc3)[C@H](c3ccccc3)N2[C@H](c2ccc(OCCOC(=O)[C@@H]3C[C@@H]4C(=O)NCC(=O)N4[C@@H]3c3cccc(OCCO)c3)cc2)[C@@]12C(=O)Nc1ccc(I)cc12 the composite z-score was 1.31. C=CCC(OC(C)=O)[C@@H]1[C@@H](N(Cc2cccc3ccccc23)C(=O)c2ccc(C)cc2)c2cc(OCCCO)ccc2N1C(=O)Cc1ccc(OC)cc1 (some centres not stated) gave a composite z-score of -0.148. For O=C1OCCC=C[C@H]2OC34C=CCN(Cc5ccccc5)C(=O)[C@H]3N(CCCCCO)C(=O)[C@@H]4C12 (some centres not stated), the composite z-score was -1.16. Compound O=C(OCCF)C1=CCC(c2cccc(Cl)c2)O1 (configuration not stated) has a composite z-score of -0.211. For [N-]=[N+]=NCc1ccccc1[C@@H]1OC(c2ccc(OCCCO)cc2)=N[C@]1(Cc1ccccc1)C(=O)N1CCCCC1, the composite z-score was 1.55. Work on Cc1cc(C)c(C(O)C2C=CC3C(=O)N(c4ccccc4)C(=O)C3N2Nc2ccc(C#N)cc2)c(C)c1 (configuration not stated) yielded a composite z-score of 0.312. For C=C[C@@H](COC(C)=O)N(Cc1ccccc1[N+](=O)[O-])S(=O)(=O)c1ccc(Br)cc1, the composite z-score was 1.51. COc1ccc(C#Cc2ccc3c(c2)[C@]2(C(=O)N3)[C@H](c3ccc(O)cc3)N3[C@H](c4ccccc4)[C@H](c4ccccc4)OC(=O)[C@H]3[C@@H]2C(=O)NC[C@H](O)c2ccccc2)cc1 gave a composite z-score of 0.487. For C=CCNC(=O)[C@@H]1[C@H]2C(=O)O[C@H](c3ccccc3)[C@H](c3ccccc3)N2[C@H](c2ccccc2OCCO)[C@@]12C(=O)Nc1ccc(C#CC3=CCCCC3)cc12, the composite z-score was 1.02. Compound [N-]=[N+]=NCc1ccccc1[C@@H]1OC(c2ccc(OCCCO)cc2)=N[C@]1(Cc1ccccc1N=[N+]=[N-])C(=O)NCc1ccccc1 has a composite z-score of 0.578. Work on COCCOC(=O)N1C(=O)[C@@]2(c3cc(C#CCCO)ccc31)[C@H](c1ccccc1OCCO)N1[C@H](c3ccccc3)[C@H](c3ccccc3)OC(=O)[C@H]1[C@@H]2C(=O)N1CCN(c2ncccn2)CC1 yielded a composite z-score of 0.819. CCCCC=C[C@@H](NC(=O)c1ccc(C(=O)OC)cc1)c1ccccc1 gave a composite z-score of 0.0889. For CC(C)NC(=O)[C@@H]1c2ccccc2C(=O)N(Cc2ccccc2Cl)[C@H]1c1ccc(CO)cc1, the composite z-score was -0.222. In the case of COc1cc2c(cc1OC)CN(C(=O)[C@@H]1[C@H]3C(=O)O[C@H](c4ccccc4)[C@H](c4ccccc4)N3[C@H](c3ccccc3OCCO)[C@@]13C(=O)Nc1ccc(C#CCNC(N)=O)cc13)CC2, the composite z-score was 0.748. O=C1C=CC(=O)[C@@H]2CC(COc3ccccc3)=C3[C@@H](CCc4ccccc4)OB(O)C[C@@H]3[C@H]12 gave a composite z-score of 0.45. With O=C(NCc1ccccc1)[C@]1(CCS(=O)(=O)c2ccccc2)N=C(c2ccc(OCCCO)cc2)O[C@@H]1c1ccccc1 the composite z-score was -0.0072. COc1ccc(C#Cc2ccc3c(c2)[C@]2(C(=O)N3)[C@H](C(=O)NC[C@H](O)c3ccccc3)[C@H]3C(=O)O[C@H](c4ccccc4)[C@H](c4ccccc4)N3[C@@H]2c2ccc(OCCO)cc2)cc1 showed a composite z-score of 1.19. Work on CCOc1cc(C(O)C2C=CC3C(=O)N(c4ccccc4)C(=O)C3N2Nc2ccc([N+](=O)[O-])cc2)ccc1O (configuration not stated) yielded a composite z-score of 0.0474. Compound [N-]=[N+]=NCc1ccccc1C[C@]1(C(=O)NCCN2CCOCC2)N=C(c2ccc(OCCCO)cc2)O[C@H]1c1ccccc1N=[N+]=[N-] has a composite z-score of 0.0056. For C=C[C@@H](COC(C)=O)N(Cc1ccc([N+](=O)[O-])cc1)S(=O)(=O)c1ccc(Br)cc1, the composite z-score was 0.54. With COc1ccc(CCNC(=O)[C@@]2(c3ccc([N+](=O)[O-])cc3)CC(=O)N(CC34CC5CC(CC(C5)C3)C4)[C@@H]2c2ccc(CO)cc2)cc1 the composite z-score was 1.21. COCC(=C=CC[C@H](O)c1ccc(OCCO)cc1)C[C@H](O)c1cc(Cl)cc(Cl)c1O showed a composite z-score of 1.4. Compound CO[C@H]1O[C@H](CO)[C@@H](OC(=O)Nc2ccc3c(c2)OCO3)[C@H](OC(=O)Nc2ccccc2)[C@H]1OC(=O)Nc1ccccc1 has a composite z-score of 0.924.
